{"source": "paper PMC4336329", "about": "(PLoS ONE, 2015)", "note": "The whole screen tested about 310,000 compounds, of which about 14,000 (4.5%) showed an effect of 50% or more. Effects have a minus sign here. This is one part of a sample in which strong results are shown more often than they occur.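 Also: peak tail current of the secondary pulse compared with the same well before compound.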"}
{"target": "human ether-à-go-go-related gene (hERG) potassium channel (human, UniProt Q12809)", "sequence (Q12809 whole entry, looked up)": "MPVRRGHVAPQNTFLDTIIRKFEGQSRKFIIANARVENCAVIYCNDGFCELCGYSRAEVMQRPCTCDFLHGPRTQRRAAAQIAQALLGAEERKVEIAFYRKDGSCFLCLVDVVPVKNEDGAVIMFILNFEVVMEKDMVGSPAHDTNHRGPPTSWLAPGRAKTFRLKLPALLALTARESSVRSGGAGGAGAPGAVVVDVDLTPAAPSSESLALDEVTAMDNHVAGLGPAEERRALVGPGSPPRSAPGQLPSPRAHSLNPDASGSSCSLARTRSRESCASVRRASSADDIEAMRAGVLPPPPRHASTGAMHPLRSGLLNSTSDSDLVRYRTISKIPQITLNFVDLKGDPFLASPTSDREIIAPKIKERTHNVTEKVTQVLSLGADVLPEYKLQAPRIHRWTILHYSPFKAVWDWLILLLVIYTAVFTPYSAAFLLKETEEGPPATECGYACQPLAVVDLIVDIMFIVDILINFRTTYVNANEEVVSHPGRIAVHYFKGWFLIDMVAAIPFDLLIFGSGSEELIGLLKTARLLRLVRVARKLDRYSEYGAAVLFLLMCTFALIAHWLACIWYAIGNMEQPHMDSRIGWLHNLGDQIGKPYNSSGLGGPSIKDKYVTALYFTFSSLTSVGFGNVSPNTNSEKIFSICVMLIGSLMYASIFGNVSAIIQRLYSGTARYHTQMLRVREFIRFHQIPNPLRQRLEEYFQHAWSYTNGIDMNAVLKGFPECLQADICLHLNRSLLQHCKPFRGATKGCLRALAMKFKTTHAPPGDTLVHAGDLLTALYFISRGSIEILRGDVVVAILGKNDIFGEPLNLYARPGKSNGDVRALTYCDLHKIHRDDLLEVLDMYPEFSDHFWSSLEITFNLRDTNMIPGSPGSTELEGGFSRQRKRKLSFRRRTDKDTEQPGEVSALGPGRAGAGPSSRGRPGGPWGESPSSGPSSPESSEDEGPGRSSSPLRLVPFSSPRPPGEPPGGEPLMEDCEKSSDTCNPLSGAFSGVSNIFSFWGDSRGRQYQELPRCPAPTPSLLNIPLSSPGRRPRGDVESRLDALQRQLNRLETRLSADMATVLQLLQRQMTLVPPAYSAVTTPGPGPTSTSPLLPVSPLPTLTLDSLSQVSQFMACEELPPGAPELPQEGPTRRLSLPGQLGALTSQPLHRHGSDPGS", "experiment": "primary screen, population patch clamp on CHO cells stably expressing hERG; higher = less effect of the substance", "units": {"hERG current change (%, negative = inhibition) at 10uM": "%"}}
{"smiles": "CC(=O)N(C)C1(c2nnnn2CCOC(=O)Nc2cccc3ccccc23)CCCC1", "hERG current change (%, negative = inhibition) at 10uM": 0.969}
{"smiles": "O=C(CCCC(=O)OCC1CCCO1)OCC1CCCO1", "note": "(stereo not shown)", "hERG current change (%, negative = inhibition) at 10uM": 8.27}
{"smiles": "Cc1cc(C)nc(N(C#N)Cc2ccccc2Cl)n1", "hERG current change (%, negative = inhibition) at 10uM": 4.48}
{"smiles": "CCCCN1C(=O)C(=O)N(CC(=O)N2CCN(c3ccccc3)CC2)C1=O", "hERG current change (%, negative = inhibition) at 10uM": 3.67}
{"smiles": "CCCCNc1nc(Nc2ccc(C)c(Cl)c2)c2cnn(C)c2n1", "hERG current change (%, negative = inhibition) at 10uM": 15.3}
{"smiles": "Nn1c(Cc2cccc3ccccc23)nnc1SC1CCOC1=O", "note": "(stereo not shown)", "hERG current change (%, negative = inhibition) at 10uM": -0.158}
{"smiles": "CC1(C)NC(=O)N(CCCCOc2cccc(C(F)(F)F)c2)C1=O", "hERG current change (%, negative = inhibition) at 10uM": -6.92}
{"smiles": "Cc1ccc(C)c(S(=O)(=O)N2CCN(c3nc(CN4CCOCC4)nc4sc(C)c(C)c34)CC2)c1", "hERG current change (%, negative = inhibition) at 10uM": -57.1}
{"smiles": "Cc1ccc(C(=O)N2CCN(c3ccc(NC(=O)COc4ccccc4C)cc3)CC2)cc1", "hERG current change (%, negative = inhibition) at 10uM": -73.6}
{"smiles": "Cc1ccccc1NC(=S)N(Cc1cccs1)C1CCCC1", "hERG current change (%, negative = inhibition) at 10uM": 5.42}
{"smiles": "O=C(O)c1ccc(NS(=O)(=O)c2ccc(C(=O)Nc3ccccc3)cc2)cc1", "hERG current change (%, negative = inhibition) at 10uM": -8.65}
{"smiles": "CCn1cc(CN2CCN(Cc3ccsc3)C(CCO)C2)cn1", "note": "(stereo not shown)", "hERG current change (%, negative = inhibition) at 10uM": -3.26}
{"smiles": "CCc1cccc(NC(=O)C2CCCN2S(=O)(=O)c2cccc3cccnc23)c1", "note": "(stereo not shown)", "hERG current change (%, negative = inhibition) at 10uM": -10.4}
{"smiles": "COc1ccc(/C=C2\\N=C(c3ccccc3)N(c3ccc(C(=O)O)cc3)C2=O)cc1OC", "hERG current change (%, negative = inhibition) at 10uM": 6.76}
{"smiles": "Cc1ccsc1C(=O)NNC(=O)c1csc(N2CCOCC2)n1", "hERG current change (%, negative = inhibition) at 10uM": 12.7}
{"smiles": "COc1ccc(C(=O)C2CCCN(Cc3ccc(Sc4nncn4C)o3)C2)cc1F", "note": "(stereo not shown)", "hERG current change (%, negative = inhibition) at 10uM": -15.4}
{"smiles": "CCOC(=O)C1CCN(C(=O)c2ccc(NC(=O)C3CCCO3)cc2)CC1", "note": "(stereo not shown)", "hERG current change (%, negative = inhibition) at 10uM": -9.35}
{"smiles": "Cc1ccc(-c2csc(NC(=O)c3ccc(Br)cc3)c2C(=O)O)cc1", "hERG current change (%, negative = inhibition) at 10uM": 46.9}
{"smiles": "CCN(CC)C(=O)Oc1nnc(SC(C)C)n1-c1ccc(Cl)cc1", "hERG current change (%, negative = inhibition) at 10uM": -4.75}
{"smiles": "O=[N+]([O-])c1ccc(CN2CCN(c3ncccn3)CC2)cc1", "hERG current change (%, negative = inhibition) at 10uM": -32.2}
{"smiles": "COc1cc2c(C(=O)Nc3ccc4c(c3)OCO4)cn(CC(C)C)c(=O)c2cc1OC", "hERG current change (%, negative = inhibition) at 10uM": -2.44}
{"smiles": "Cc1ccc(OCc2cc(C(=O)N3CCN(c4ccccc4)CC3)no2)cc1C", "hERG current change (%, negative = inhibition) at 10uM": -0.317}
{"smiles": "Cc1ccc(S(=O)(=O)N2CCOCC2)cc1NC(=O)c1cc(-c2ccccn2)nc2ccccc12", "hERG current change (%, negative = inhibition) at 10uM": -46.7}
{"smiles": "COc1cc(C(=O)OCc2ccc([N+](=O)[O-])cc2)cc(OC)c1OC", "hERG current change (%, negative = inhibition) at 10uM": 2.74}
{"smiles": "O=C(CSc1nc(-c2ccccc2)c(-c2ccccc2)o1)NC1CCS(=O)(=O)C1", "note": "(stereo not shown)", "hERG current change (%, negative = inhibition) at 10uM": -27.1}
{"smiles": "O=C(c1ccc(F)cc1)N1CCN(c2ccc([N+](=O)[O-])c(N3CCCCC3)c2)CC1", "hERG current change (%, negative = inhibition) at 10uM": -15.3}
{"smiles": "CC(=O)Nc1cccc(-c2nnc3c4ccccc4c(C)nn23)c1", "hERG current change (%, negative = inhibition) at 10uM": -0.564}
{"smiles": "CCOC(=O)CSc1nc2ccccc2c(=O)n1CC1CCCO1", "note": "(stereo not shown)", "hERG current change (%, negative = inhibition) at 10uM": -6.58}
{"smiles": "COc1ccc(NC(=O)c2oc3ccccc3c2NC(=O)C(C)(C)C)cc1", "hERG current change (%, negative = inhibition) at 10uM": 11.3}
{"smiles": "O=C(NNC(=S)Nc1ccccc1Cl)c1ccccc1", "hERG current change (%, negative = inhibition) at 10uM": 5.93}
{"smiles": "CC(=O)c1cccc(NS(=O)(=O)c2cc(OCC(N)=O)c(C)cc2Cl)c1", "hERG current change (%, negative = inhibition) at 10uM": 6.92}
{"smiles": "CC(CCc1ccccc1)NC(=O)c1ccc(-n2cncn2)c([N+](=O)[O-])c1", "note": "(stereo not shown)", "hERG current change (%, negative = inhibition) at 10uM": -70.9}
{"smiles": "COC(=O)c1oc2ccc(Br)cc2c1NC(C)=O", "hERG current change (%, negative = inhibition) at 10uM": 3.19}
{"smiles": "CC1CCCN(C(=O)c2ccc(Br)c(S(=O)(=O)N3CCOCC3)c2)C1", "note": "(stereo not shown)", "hERG current change (%, negative = inhibition) at 10uM": -7.24}
{"smiles": "Cc1cc(C[n+]2cc(Br)ccc2N)c2ncccc2c1.[Br-]", "hERG current change (%, negative = inhibition) at 10uM": -68}
{"smiles": "CCOC(=O)N1CCC(N2C(=O)c3ccccc3C2Nc2c(C)cccc2C)CC1", "note": "(stereo not shown)", "hERG current change (%, negative = inhibition) at 10uM": -75.1}
{"smiles": "COc1cccc(NC(=O)c2nn(C)c3c2CS(=O)(=O)c2ccccc2-3)c1", "hERG current change (%, negative = inhibition) at 10uM": 8.68}
{"smiles": "Cc1nn(C)c(C)c1S(=O)(=O)N(CC(=O)Nc1ccccn1)c1ccc(C(C)C)cc1", "hERG current change (%, negative = inhibition) at 10uM": -7.4}
{"smiles": "CCN(CC)CCNC(=O)c1cn(CC)c2ccc(S(=O)(=O)N3CCc4ccccc4C3)cc2c1=O", "hERG current change (%, negative = inhibition) at 10uM": -59.4}
{"smiles": "Cc1ccc(S(=O)(=O)N2CCC(Oc3ccc(-n4cnnn4)cc3)CC2)cc1", "hERG current change (%, negative = inhibition) at 10uM": 0.934}
{"smiles": "O=C(c1ccccc1)c1ccc(OC(=O)N2CCCC2)cc1", "hERG current change (%, negative = inhibition) at 10uM": -11}
{"smiles": "Cn1c(=O)n(C)c2cc([N+](=O)[O-])c(N3CCN(C(=O)c4ccccc4Br)CC3)cc21", "hERG current change (%, negative = inhibition) at 10uM": -70.6}
{"smiles": "CC(C)(Oc1ccc(Cl)cc1)C(=O)NCC(c1cccs1)N1CCOCC1", "note": "(stereo not shown)", "hERG current change (%, negative = inhibition) at 10uM": -5.84}
